Data reported in PubChem BioAssay (EPA / NIEHS).
Inconclusive results are not listed. A structure can be active in one record and inactive in another. The source made the active and inactive calls. The calls were made as follows, unless noted: active = hit-call score of the fitted dose curve at least 0.9, where 1 is the maximum; inactive = score below 0.9.

Tests used:
[1] = biological target: Nuclear receptor subfamily 1 group I member 3 (Homo sapiens) (UniProt Q14994); test: ATG_CAR_TRANS: Attagene TRANS-FACTORIAL HepG2 Assay for human Constitutive Androstane Receptor (CAR) (AID 2282969; active = hit-call score of the fitted dose curve at least 0.9, where 1 is the maximum;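 also: activators raise reporter mRNA above DMSO so AC50 marks induction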); details: HepG2 Attagene TRANS-FACTORIAL CAR reporter
Summary of the method: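 HepG2 cells transiently transfected with multiplexed GAL4-UAS reporter units expressing chimeric NR-Gal4 proteins; compound exposure 24 h. Reporter mRNA measured by RT-PCR, 6-FAM labelling, HpaI digestion and capillary electrophoresis; gain-of-signal fitted against DMSO baseline.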

[2] = BSK_3C_TissueFactor: BioMAP Diversity Plus: 3C Assay for Tissue Factor Biomarker Activity (AID 2282997); details: BioMAP 3C HUVEC, tissue factor biomarker readout; actives raise or lower the signal
Summary of the method: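 Values derive from bidirectional curve fitting against DMSO of Tissue Factor ELISA signals, taken 24 h after dosing primary human umbilical vein endothelial cells.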

[3] = BSK_3C_VCAM1: BioMAP Diversity Plus: 3C Assay for Vascular cell adhesion molecule 1 (VCAM1) Biomarker Activity (AID 2282999); details: BioMAP 3C HUVEC, VCAM1 ELISA, cytokine-stimulated; actives raise or lower the signal
Summary of the method: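 Human umbilical vein endothelial cells were dosed with compound for 24 h, after which cell-surface VCAM-1 was quantified by ELISA. Bidirectional curve fitting used DMSO as negative control and activity baseline.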

[4] = BSK_3C_Proliferation: Cell Proliferation Assessment in the BioMAP Diversity Plus: 3C Assay (AID 2283006); details: primary human endothelial cells (HUVEC);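 as to AC50: potency may reflect either rise or fall in cell number versus DMSO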
Summary of the method: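 Human umbilical vein endothelial cells were grown sub-confluent and exposed to chemical for 48 h, then fixed with 10% TCA and stained with 0.1% sulforhodamine B; absorbance at 560 nm gave relative cell number, fitted bidirectionally against DMSO baseline.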

[5] = read-out: E-selectin (Homo sapiens) (UniProt P16581); test: BSK_3C_Eselectin: BioMAP Diversity Plus: 3C Assay for Eselectin Biomarker Activity (AID 2283015); details: primary human endothelial cells (HUVEC); actives raise or lower the signal
Summary of the method: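 Human vascular endothelium from umbilical vein is exposed to test chemicals for 24 h. E-selectin levels are read by ELISA and compared with DMSO controls.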

[6] = read-out: Interleukin-1 alpha (IL1a), IL1A (gene 3552); test: BSK_BE3C_IL1a: BioMAP Diversity Plus: BE3C Assay for Interleukin-1 alpha (IL1a) Biomarker Activity (AID 2283016); details: primary human bronchial epithelial cells; actives raise or lower the signal
Summary of the method: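 Human primary bronchial epithelial cells (BE3C system) were dosed with compound and IL-1a measured by ELISA 24 h later. Activity was fitted bidirectionally against DMSO baseline; cytotoxicity was tracked in parallel cultures by SRB total-protein staining.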

[7] = read-out: Human Leukocyte Antigen - DR isotype (HLADR), HLA-DRA (gene 3122); test: BSK_3C_HLADR: BioMAP Diversity Plus: 3C Assay for Human Leukocyte Antigen - DR isotype (HLADR) Biomarker Activity (AID 2283019); details: primary human endothelial cells (HUVEC); actives raise or lower the signal
Summary of the method: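 Endothelial cells from human umbilical vein are treated with test chemical; after 24 h, HLA-DR levels are measured by ELISA. Data are fitted in both directions using DMSO as the baseline.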

[8] = read-out: Urokinase-type plasminogen activator receptor (uPAR), PLAUR (gene 5329); test: BSK_4H_uPAR: BioMAP Diversity Plus: 4H Assay for Urokinase-type plasminogen activator receptor (uPAR) Biomarker Activity (AID 2283030); details: primary human endothelial cells (HUVEC); actives raise or lower the signal
Summary of the method: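 Chemicals are dosed onto human vascular endothelial primary cells (umbilical vein). After 24 h, uPAR is read by ELISA. Gain or loss of signal is fitted relative to DMSO.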

[9] = read-out: Plasminogen activator inhibitor-1 (PAI1), SERPINE1 (gene 5054); test: BSK_BE3C_PAI1: BioMAP Diversity Plus: BE3C Assay for Plasminogen activator inhibitor-1 (PAI1) Biomarker Activity (AID 2283037); details: primary human bronchial epithelial cells; actives raise or lower the signal
Summary of the method: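 Human primary bronchial epithelial cells were exposed to chemical for 24 h, then PAI-1 was quantified by ELISA. Activity was fitted bidirectionally relative to the DMSO negative control baseline.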

[10] = read-out: Human Leukocyte Antigen - DR isotype (HLADR), HLA-DRA (gene 3122); test: BSK_CASM3C_HLADR: BioMAP Diversity Plus: CASM3C Assay for Human Leukocyte Antigen - DR isotype (HLADR) Biomarker Activity (AID 2283043); details: primary human coronary artery smooth muscle cells; actives raise or lower the signal;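 also: cell-surface HLA-DR protein level quantified by ELISA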
[11] = read-out: Thrombomodulin, THBD (gene 7056); test: BSK_CASM3C_Thrombomodulin: BioMAP Diversity Plus: CASM3C Assay for Thrombomodulin Biomarker Activity (AID 2283051); details: primary human coronary artery smooth muscle cells; actives raise or lower the signal;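 also: thrombomodulin protein level measured by ELISA 24 h after dosing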
[12] = read-out: Vascular cell adhesion molecule 1 (VCAM1), VCAM1 (gene 7412); test: BSK_CASM3C_VCAM1: BioMAP Diversity Plus: CASM3C Assay for Vascular cell adhesion molecule 1 (VCAM1) Biomarker Activity (AID 2283055); details: primary human coronary artery smooth muscle cells; actives raise or lower the signal;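 also: VCAM-1 protein level quantified by ELISA on the cells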
[13] = read-out: TIMP metallopeptidase inhibitor 2 (TIMP2), TIMP2 (gene 7077); test: BSK_KF3CT_TIMP2: BioMAP Diversity Plus: KF3CT Assay for TIMP metallopeptidase inhibitor 2 (TIMP2) Biomarker Activity (AID 2283071); details: primary human keratinocytes with fibroblasts; actives raise or lower the signal
Summary of the method: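 Human primary keratinocyte/foreskin fibroblast co-culture dosed with chemical and sampled at 24 h. TIMP-2 levels quantified by ELISA; bidirectional fitting against DMSO negative control as baseline.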

[14] = read-out: Interleukin-1 alpha (IL1a), IL1A (gene 3552); test: BSK_LPS_IL1a: BioMAP Diversity Plus: LPS Assay for Interleukin-1 alpha (IL1a) Biomarker Activity (AID 2283080); details: primary human HUVEC with PBMC; actives raise or lower the signal
Summary of the method: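 Measured: IL-1 alpha via ELISA at 24 h in LPS-activated human umbilical vein endothelium–PBMC co-culture. Baseline: DMSO, bidirectional fitting.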

[15] = BSK_LPS_PGE2: BioMAP Diversity Plus: LPS Assay for Prostaglandin E2 (PGE2) Biomarker Activity (AID 2283082); details: primary human HUVEC with PBMC; actives raise or lower the signal;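 as to AC50: secreted prostaglandin E2 measured by ELISA in LPS-stimulated co-culture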
Summary of the method: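 HUVEC plus PBMC co-culture stimulated with LPS; secreted PGE2 quantified by ELISA 24 h after chemical dosing. Activity fitted bidirectionally against DMSO as negative control and baseline; parallel SRB total-protein staining served as cytotoxicity check.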

CD38, CD38 (gene 952) = test: BSK_SAg_CD38: BioMAP Diversity Plus: SAg Assay for CD38 Biomarker Activity (AID 2283087); details: primary human HUVEC with PBMC; actives raise or lower the signal
Summary of the method: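 Fluorescence ELISA of cell-surface CD38 served as the read-out, with either increase or decrease fitted against DMSO controls. Cells were a human umbilical vein endothelium plus PBMC co-culture under SEB/TSST-1 stimulation, measured 24 h after dosing.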

CD69, CD69 (gene 969) = test: BSK_SAg_CD69: BioMAP Diversity Plus: SAg Assay for CD69 Biomarker Activity (AID 2283089); details: primary human HUVEC with PBMC; actives raise or lower the signal;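 as to AC50: cell surface CD69 protein quantified by ELISA with fluorescence detection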
Summary of the method: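 Endothelial/PBMC co-culture; chemical added; 24 h incubation; CD69 ELISA with fluorescence detection; bidirectional fit vs DMSO.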

[16] = read-out: E-selectin (Homo sapiens) (UniProt P16581); test: BSK_SAg_Eselectin: BioMAP Diversity Plus: SAg Assay for Eselectin Biomarker Activity (AID 2283091); details: primary human HUVEC with PBMC; actives raise or lower the signal
Summary of the method: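 Primary human endothelial cells and peripheral blood mononuclear cells were co-cultured and exposed to chemical for 24 hours. E-selectin levels were then quantified by ELISA, with bidirectional curve fitting normalised to DMSO controls.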

[17] = CCTE_Harrill_HTTr_Viability_MCF7: CCTE's 6-hour Cell Viability Assessment for the High-Throughput Transcriptomics (HTTr) Platform, in MCF-7 cells cultured in DMEM + 10% fetal bovine serum, Harrill Lab (AID 2284010)
Summary of the method: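 Membrane integrity was scored by high-content imaging of propidium iodide dye exclusion after a 6 h exposure across an eight-point dilution series. Data were fitted bidirectionally relative to DMSO as negative control and baseline.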

[18] = CCTE_Harrill_HTTr_Apoptosis_MCF7: CCTE's 6-hour Apoptosis Assessment for the High-Throughput Transcriptomics (HTTr) Platform, in MCF-7 cells cultured in DMEM + 10% fetal bovine serum, Harrill Lab (AID 2284011)
Summary of the method: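 Cells are dosed with test chemicals at eight concentrations and imaged 6 hours later for caspase-3/7 activity using a green fluorogenic detection reagent. Activity is fitted in both directions against DMSO controls.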

Measured: AC50

E-selectin (Homo sapiens), sequence (P16581 whole entry, looked up): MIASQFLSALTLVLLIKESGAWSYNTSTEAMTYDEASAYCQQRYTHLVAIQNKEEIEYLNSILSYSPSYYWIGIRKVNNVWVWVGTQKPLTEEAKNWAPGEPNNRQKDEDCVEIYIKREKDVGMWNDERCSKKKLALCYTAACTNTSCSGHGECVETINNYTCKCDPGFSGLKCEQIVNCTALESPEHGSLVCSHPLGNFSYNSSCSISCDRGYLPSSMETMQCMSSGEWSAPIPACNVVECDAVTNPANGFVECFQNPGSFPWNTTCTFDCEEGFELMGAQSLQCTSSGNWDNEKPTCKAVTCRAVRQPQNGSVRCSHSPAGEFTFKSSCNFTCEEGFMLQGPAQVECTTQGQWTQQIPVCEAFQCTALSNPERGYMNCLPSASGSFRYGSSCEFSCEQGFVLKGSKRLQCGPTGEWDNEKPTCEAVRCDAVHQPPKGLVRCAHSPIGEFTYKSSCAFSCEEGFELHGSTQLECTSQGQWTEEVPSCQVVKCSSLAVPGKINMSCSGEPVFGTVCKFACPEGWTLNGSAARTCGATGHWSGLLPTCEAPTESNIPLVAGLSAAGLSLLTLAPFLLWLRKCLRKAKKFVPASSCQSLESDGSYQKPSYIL
Nuclear receptor subfamily 1 group I member 3 (Homo sapiens), sequence (Q14994 whole entry, looked up, the tested form may be a part): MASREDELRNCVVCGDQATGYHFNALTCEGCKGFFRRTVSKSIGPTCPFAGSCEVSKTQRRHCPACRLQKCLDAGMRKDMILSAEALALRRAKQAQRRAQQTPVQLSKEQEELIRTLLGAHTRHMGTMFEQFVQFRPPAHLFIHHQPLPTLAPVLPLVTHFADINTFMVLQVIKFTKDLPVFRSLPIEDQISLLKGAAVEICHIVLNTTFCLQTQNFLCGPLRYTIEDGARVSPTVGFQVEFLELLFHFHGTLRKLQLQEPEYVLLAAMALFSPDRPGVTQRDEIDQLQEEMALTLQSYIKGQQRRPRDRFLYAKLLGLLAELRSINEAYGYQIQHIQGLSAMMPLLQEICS

CCCCCCCCCCCC#N
active: [3] 32.3 µM | [4] 32.2 µM | [5] 30.2 µM | [7] 28.6 µM | [8] 20.6 µM | [12] 20.6 µM | [14] 32.4 µM | [15] 32 µM | CD38, CD38 (gene 952) 35.6 µM | CD69, CD69 (gene 969) 33.7 µM | [16] 31.3 µM
inactive: [1] | [2] | [6] | [9] | [10] | [11] | [13]

CCOP(=O)(OCC)Oc1ccc([N+](=O)[O-])cc1
inactive: [1] | [17] | [18]

C[N+](C)(C)CC(=O)[O-]
inactive: [17] | [18]

COc1ccc(CO)cc1
active: [9] 0.308 µM
inactive: [2] | [3] | [4] | [5] | [6] | [7] | [8] | [9] | [10] | [11] | [12] | [13] | [14] | [15] | CD38, CD38 (gene 952) | CD69, CD69 (gene 969) | [16] | [17] | [18]

Clc1ccc(-c2ccccc2)cc1
inactive: [1] | [2] | [3] | [4] | [5] | [6] | [7] | [8] | [9] | [10] | [11] | [12] | [13] | [14] | CD38, CD38 (gene 952) | CD69, CD69 (gene 969) | [16] | [17] | [18]
active: [15] 17.2 µM

Cl/C=C\CCl
inactive: [17] | [18]
